Results filed as inconclusive are left out. Active and inactive are the calls of the source. Rule for the calls, unless noted: active = hit-call score of the fitted dose curve at least 0.9, where 1 is the maximum; inactive = score below 0.9.

This is an account of results in PubChem BioAssay (EPA / NIEHS).

Experiment [1] addresses Glucocorticoid receptor (Homo sapiens) (UniProt P04150). Kind of experiment: ATG_GR_TRANS: Attagene TRANS-FACTORIAL HepG2 Assay for human Glucocorticoid Receptor (GR) (AID 2282978; active = hit-call score of the fitted dose curve at least 0.9, where 1 is the maximum;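 note: activators score as hits since higher reporter transcript over DMSO is fitted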). The conditions noted are these: HepG2 Attagene TRANS GR reporter, mRNA transcription. An outline of the steps: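 Measurement of GAL4-UAS-driven reporter mRNA in human HepG2 liver cells 24 h post-dosing, using RT-PCR with fluorescent labelling and capillary electrophoresis; the transfected constructs report exogenous NR-GAL4 chimera activity, fitted upward against DMSO.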

Experiment [2] has as its target Bile acid receptor (Homo sapiens) (UniProt Q96RI1). Kind of experiment: ATG_FXR_TRANS: Attagene TRANS-FACTORIAL HepG2 Assay for Farnesoid X Receptor (FXR) (AID 2282979; active = hit-call score of the fitted dose curve at least 0.9, where 1 is the maximum;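 note: hits raise reporter mRNA above DMSO so AC50 marks FXR activation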). The conditions noted are these: HepG2 Attagene TRANS FXR-GAL4 reporter transcription. An outline of the steps:
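Reporter transcripts from transfected HepG2 cells were measured 24 h after dosing, using RT-PCR with capillary electrophoresis of 6-FAM-labelled fragments. The read-out reflects activity of exogenous FXR-Gal4 chimera on GAL4-UAS units, with induction relative to DMSO.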

Experiment [3] concerns the target Oxysterols receptor LXR-alpha (Homo sapiens) (UniProt Q13133). Briefly: ATG_LXRa_TRANS: Attagene TRANS-FACTORIAL HepG2 Assay for human Liver X Receptor alpha (LXRa) (AID 2282980; active = hit-call score of the fitted dose curve at least 0.9, where 1 is the maximum). Conditions: HepG2 Attagene TRANS reporter, LXRa transactivation. An outline of the steps:
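Chemical-induced reporter mRNA measured by RT-PCR with fluorescent labelling and capillary electrophoresis after 24 h dosing of transiently transfected HepG2 cells expressing exogenous NR-Gal4 chimeras; increases scored against DMSO baseline.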

The target in experiment [4] is Oxysterols receptor LXR-beta (Homo sapiens) (UniProt P55055). Kind of experiment: ATG_LXRb_TRANS: Attagene TRANS-FACTORIAL HepG2 Assay for human Liver X Receptor beta (LXRb) (AID 2282981; active = hit-call score of the fitted dose curve at least 0.9, where 1 is the maximum). Conditions: HepG2 Attagene TRANS GAL4-LXRb reporter, mRNA. An outline of the steps:
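In this TRANS format, exogenous chimeric NR-Gal4 protein activity, not endogenous factors, drives reporter expression in transfected human HepG2 cells. Exposure lasted 24 h; reporter mRNA was read by fluorescent capillary electrophoresis.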

A short description of experiment [5]: ATG_M_32_TRANS: Attagene TRANS-FACTORIAL HepG2 Assay for M32 Transcription Factor (Internal Marker) (AID 2282984; active = hit-call score of the fitted dose curve at least 0.9, where 1 is the maximum;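 note: transcript level of a background control reporter unit measured by RT-PCR and capillary electrophoresis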). Conditions: HepG2 Attagene TRANS M32 internal marker reporter. An outline of the steps:
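Human hepatoma HepG2, transient MRTU transfection, 24 h treatment. RNA → RT-PCR → fluorescent primer extension → HpaI digest (2 h, 37 C) → CE. Positive-direction fit vs DMSO.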

The target in experiment [6] is Transcriptional activator Myb (Homo sapiens) (UniProt P10242). Kind of experiment: ATG_Myb_CIS: Attagene CIS-FACTORIAL HepG2 Assay for human Myeloblastosis (Myb) Proto-Oncogene Transcription Factor (AID 2282986). Conditions: HepG2 Attagene CIS-FACTORIAL Myb reporter transcription; actives raise or lower the signal. The procedure, abridged: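 Fluorescence signals from capillary electrophoresis of RT-PCR-amplified reporter cDNA give the read-out. Cells: HepG2 transfected with multiple cis-regulated reporter units. Exposure lasts 24 hours; DMSO defines baseline for gain or loss of signal.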

Experiment [7] deals with Nuclear respiratory factor 1 (Homo sapiens) (UniProt Q16656). Briefly: ATG_NRF1_CIS: Attagene CIS-FACTORIAL HepG2 Assay for human Nuclear Respiratory Factor 1 (NRF1) Orphan Gene (AID 2282987). The conditions noted are these: HepG2 NRF1 cis-element reporter, Attagene multiplex; actives raise or lower the signal. An outline of the steps: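 Transcriptional reporter readout, one component of a 52-endpoint multiplexed HepG2 panel. Exposure 24 h; mRNA detected via RT-PCR and fluorescent capillary electrophoresis; fitting in both directions against DMSO.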

Experiment [8] is described as follows: ATG_NFI_CIS: Attagene CIS-FACTORIAL HepG2 Assay for human Nuclear Factor I (NFI) (AID 2282989). Conditions: HepG2 cis-regulatory reporter, NFI response element transcription; actives raise or lower the signal. The procedure, abridged: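 Endogenous TF activity in HepG2 cells transiently transfected with cis-element-driven multiplexed reporter units, read 24 h after dosing. Reporter mRNA quantified by RT-PCR, 6-FAM labelling, HpaI digestion and capillary electrophoresis; bidirectional fit versus DMSO.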

The target of experiment [9] is Myc proto-oncogene protein (Homo sapiens) (UniProt P01106). Briefly: ATG_Myc_CIS: Attagene CIS-FACTORIAL HepG2 Assay for human Myelocytomatosis (Myc) Proto-Oncogene Transcription Factor (AID 2282990). Conditions: HepG2, Attagene cis-reporter transcription factor activity; actives raise or lower the signal. The procedure, abridged:
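HepG2 cells transiently transfected with multiple cis-promoter-driven reporter transcription units, so endogenous TF activity is read. After 24 h compound exposure, reporter mRNA was quantified by RT-PCR, 6-FAM labelling, HpaI digestion and capillary electrophoresis; bidirectional fit versus DMSO.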

Experiment [10] is described as follows: ATG_NF_kB_CIS: Attagene CIS-FACTORIAL HepG2 Assay for human Nuclear Factor Kappa B (NF-kB) (AID 2282991). The conditions noted are these: HepG2 Attagene cis-factorial NF-kB reporter mRNA; actives raise or lower the signal. An outline of the steps: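 HepG2, transient multi-reporter transfection, cis promoter elements (endogenous TFs). 24 h exposure. Total RNA → RT → PCR → 6-FAM label → HpaI → CE. Gain/loss vs DMSO.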

A short description of experiment [11]: ATG_NRF2_ARE_CIS: Attagene CIS-FACTORIAL HepG2 Assay for human Nuclear Factor Erythroid 2 Related Factor 2 (NFR2) response to Antioxidant Response Elements (ARE) (AID 2282992).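 Note: reporter mRNA level measured by RT-PCR and capillary electrophoresis fluorescence.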 The conditions noted are these: HepG2 Attagene ARE/NRF2 reporter, transcription factor activity; actives raise or lower the signal. An outline of the steps:
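Transient MRTU transfection of HepG2; 24 h compound exposure; TriZol RNA, RT with oligo(dT), PCR, 6-FAM primer extension, HpaI cut, CE. Bidirectional fit vs DMSO.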

Experiment [12] is described as follows: ATG_Oct_MLP_CIS: Attagene CIS-FACTORIAL HepG2 Assay for human Octamer-Binding Transcription Factor (Oct) (AID 2282993). Conditions: HepG2 Attagene cis-factorial Oct reporter, mRNA; actives raise or lower the signal. An outline of the steps: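 HepG2 cells transiently transfected with cis-element-driven reporter transcription units (endogenous TF activity); 24 h compound exposure. Reporter mRNA quantified by RT-PCR, 6-FAM labelling, HpaI digestion and capillary electrophoresis; bidirectional fit versus DMSO baseline.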

For experiment [13], the target named is Cellular tumor antigen p53 (Homo sapiens) (UniProt P04637). Kind of experiment: ATG_p53_CIS: Attagene CIS-FACTORIAL HepG2 Assay for human p53 Transcription Factor (AID 2282994). Conditions: HepG2 p53 cis-element reporter, Attagene mRNA; actives raise or lower the signal. An outline of the steps: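 HepG2, transient MRTU transfection (cis promoter elements, endogenous TFs); 24 h dosing; RNA isolation, RT-PCR, 6-FAM primer extension, HpaI digest, CE fluorescence; bidirectional fit vs DMSO.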

Experiment [14] concerns the target Hepatocyte nuclear factor 4-alpha (Homo sapiens) (UniProt P41235). Kind of experiment: ATG_HNF4a_TRANS: Attagene TRANS-FACTORIAL HepG2 Assay for human Hepatocyte Nuclear Factor 4 alpha (HNF4a) (AID 2282982; active = hit-call score of the fitted dose curve at least 0.9, where 1 is the maximum). Conditions: HepG2 HNF4a transactivation reporter, mRNA readout. The procedure, abridged: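 Cells used were human HepG2, transiently carrying GAL4-UAS reporter units read out against exogenous NR-GAL4 chimeras. Reporter transcript levels after 24 h dosing were quantified by fluorescent RT-PCR and capillary electrophoresis.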

Experiment [15] is described as follows: ATG_M_06_TRANS: Attagene TRANS-FACTORIAL HepG2 Assay for M06 Transcription Factor (Internal Marker) (AID 2282983; active = hit-call score of the fitted dose curve at least 0.9, where 1 is the maximum). The conditions noted are these: HepG2 Attagene TRANS M06 internal marker reporter. An outline of the steps:
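Cells: HepG2, transient multi-reporter transfection. Exposure: 24 h. Detection: RT-PCR, 6-FAM labelling, HpaI digestion (2 h, 37 °C), capillary electrophoresis. Baseline: DMSO.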

Experiment [16] deals with Estrogen-related receptor gamma (Homo sapiens) (UniProt P62508). Kind of experiment: ATG_ERRg_TRANS: Attagene TRANS-FACTORIAL HepG2 Assay for human Estrogen-Related Receptor gamma (ERRg) (AID 2282977; active = hit-call score of the fitted dose curve at least 0.9, where 1 is the maximum;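 note: hits increase reporter signal over DMSO so potencies reflect activators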). Conditions: HepG2 Attagene TRANS reporter, ERRg transactivation. The procedure, abridged: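 Transfect HepG2 with multiple GAL4-UAS reporter transcription units; dose chemicals 24 h; isolate RNA, reverse-transcribe with oligo(dT), PCR-amplify, label with 6-FAM, digest with HpaI; size fragments by capillary electrophoresis. DMSO serves as negative control.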

The target of experiment [17] is Nuclear receptor subfamily 4 group A member 2 (Homo sapiens) (UniProt P43354). Kind of experiment: ATG_NURR1_TRANS: Attagene TRANS-FACTORIAL HepG2 Assay for human Nuclear Receptor Related Protein 1 (NURR1) (AID 2282985; active = hit-call score of the fitted dose curve at least 0.9, where 1 is the maximum). The conditions noted are these: HepG2 Attagene TRANS reporter, mRNA readout. An outline of the steps:
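After 24 h chemical dosing, total RNA from transiently transfected HepG2 cells was reverse-transcribed and reporter cDNA PCR-amplified, FAM-labelled and analysed by capillary electrophoresis. Activity fitted in positive direction, DMSO as negative control.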

Glucocorticoid receptor (Homo sapiens), sequence (P04150 whole entry, looked up, the tested form may be a part): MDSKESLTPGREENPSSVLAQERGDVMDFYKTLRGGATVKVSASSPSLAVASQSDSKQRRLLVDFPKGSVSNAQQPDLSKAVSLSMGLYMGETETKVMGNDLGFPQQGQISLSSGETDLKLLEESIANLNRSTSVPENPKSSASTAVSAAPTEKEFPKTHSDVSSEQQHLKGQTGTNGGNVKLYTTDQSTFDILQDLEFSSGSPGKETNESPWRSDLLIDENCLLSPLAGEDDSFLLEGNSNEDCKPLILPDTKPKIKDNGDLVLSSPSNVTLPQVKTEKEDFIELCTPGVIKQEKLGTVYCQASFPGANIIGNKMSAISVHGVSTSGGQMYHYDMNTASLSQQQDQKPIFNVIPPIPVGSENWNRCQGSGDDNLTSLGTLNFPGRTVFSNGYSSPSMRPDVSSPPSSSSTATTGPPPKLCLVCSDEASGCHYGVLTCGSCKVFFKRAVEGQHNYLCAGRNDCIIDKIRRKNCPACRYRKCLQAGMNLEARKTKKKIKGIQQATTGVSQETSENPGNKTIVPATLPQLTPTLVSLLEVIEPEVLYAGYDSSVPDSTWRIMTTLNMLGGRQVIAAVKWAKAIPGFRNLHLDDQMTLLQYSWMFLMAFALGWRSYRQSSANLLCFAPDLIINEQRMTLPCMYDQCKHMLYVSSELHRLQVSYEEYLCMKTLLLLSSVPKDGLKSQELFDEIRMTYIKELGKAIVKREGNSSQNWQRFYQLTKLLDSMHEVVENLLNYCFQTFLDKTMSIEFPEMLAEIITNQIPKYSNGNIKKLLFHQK
Cellular tumor antigen p53 (Homo sapiens), sequence (P04637 whole entry, looked up): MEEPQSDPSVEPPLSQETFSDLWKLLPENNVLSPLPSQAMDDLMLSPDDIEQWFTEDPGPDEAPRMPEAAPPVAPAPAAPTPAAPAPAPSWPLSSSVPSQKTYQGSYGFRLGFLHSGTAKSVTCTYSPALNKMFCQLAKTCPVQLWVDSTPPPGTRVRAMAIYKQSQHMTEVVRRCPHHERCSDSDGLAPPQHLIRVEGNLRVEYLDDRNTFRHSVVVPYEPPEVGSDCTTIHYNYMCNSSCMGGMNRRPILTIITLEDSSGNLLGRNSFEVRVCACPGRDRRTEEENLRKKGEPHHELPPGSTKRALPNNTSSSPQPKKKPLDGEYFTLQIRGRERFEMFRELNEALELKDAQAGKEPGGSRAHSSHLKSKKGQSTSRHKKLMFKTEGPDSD
Oxysterols receptor LXR-alpha (Homo sapiens), sequence (Q13133 whole entry, looked up, the tested form may be a part): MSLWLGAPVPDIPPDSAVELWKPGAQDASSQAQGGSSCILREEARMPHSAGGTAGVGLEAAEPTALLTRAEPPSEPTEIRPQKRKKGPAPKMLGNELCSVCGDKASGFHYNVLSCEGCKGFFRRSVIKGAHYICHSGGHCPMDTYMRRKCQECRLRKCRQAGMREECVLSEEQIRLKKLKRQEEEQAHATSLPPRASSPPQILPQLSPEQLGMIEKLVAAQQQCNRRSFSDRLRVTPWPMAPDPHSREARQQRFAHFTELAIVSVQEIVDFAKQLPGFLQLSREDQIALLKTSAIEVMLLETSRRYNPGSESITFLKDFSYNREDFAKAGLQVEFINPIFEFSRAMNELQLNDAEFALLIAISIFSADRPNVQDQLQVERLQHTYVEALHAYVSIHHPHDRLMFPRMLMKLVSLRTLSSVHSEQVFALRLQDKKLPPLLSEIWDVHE
Transcriptional activator Myb (Homo sapiens), sequence (P10242 whole entry, looked up): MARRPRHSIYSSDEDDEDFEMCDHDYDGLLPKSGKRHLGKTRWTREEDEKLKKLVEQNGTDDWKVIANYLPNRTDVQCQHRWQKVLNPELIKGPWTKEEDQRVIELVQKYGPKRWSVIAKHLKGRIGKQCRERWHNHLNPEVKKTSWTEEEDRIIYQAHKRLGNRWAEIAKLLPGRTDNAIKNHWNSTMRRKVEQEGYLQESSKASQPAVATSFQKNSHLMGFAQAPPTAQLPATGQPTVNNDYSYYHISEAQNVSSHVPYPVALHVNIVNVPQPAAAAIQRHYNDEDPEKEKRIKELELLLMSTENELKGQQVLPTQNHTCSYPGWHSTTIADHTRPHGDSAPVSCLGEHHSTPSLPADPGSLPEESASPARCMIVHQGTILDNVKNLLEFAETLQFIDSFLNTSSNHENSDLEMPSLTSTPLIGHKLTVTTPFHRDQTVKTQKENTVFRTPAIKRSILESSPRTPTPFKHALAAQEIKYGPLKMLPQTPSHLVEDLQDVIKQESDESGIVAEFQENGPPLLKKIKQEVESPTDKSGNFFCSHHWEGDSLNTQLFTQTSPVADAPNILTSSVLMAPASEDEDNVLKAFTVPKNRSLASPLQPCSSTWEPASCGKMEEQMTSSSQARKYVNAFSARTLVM
Nuclear respiratory factor 1 (Homo sapiens), sequence (Q16656 whole entry, looked up): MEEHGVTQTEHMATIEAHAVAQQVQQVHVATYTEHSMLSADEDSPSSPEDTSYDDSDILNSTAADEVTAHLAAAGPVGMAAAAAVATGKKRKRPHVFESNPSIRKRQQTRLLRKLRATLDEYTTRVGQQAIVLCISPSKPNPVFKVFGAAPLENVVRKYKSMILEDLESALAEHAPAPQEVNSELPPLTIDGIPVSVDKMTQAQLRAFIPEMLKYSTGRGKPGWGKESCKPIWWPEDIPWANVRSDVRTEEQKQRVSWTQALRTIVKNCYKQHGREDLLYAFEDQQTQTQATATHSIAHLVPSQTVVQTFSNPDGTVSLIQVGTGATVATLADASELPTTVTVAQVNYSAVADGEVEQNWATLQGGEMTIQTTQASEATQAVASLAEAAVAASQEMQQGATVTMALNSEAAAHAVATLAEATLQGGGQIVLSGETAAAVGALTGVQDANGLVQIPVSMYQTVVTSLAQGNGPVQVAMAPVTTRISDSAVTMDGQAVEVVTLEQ
Oxysterols receptor LXR-beta (Homo sapiens), sequence (P55055 whole entry, looked up, the tested form may be a part): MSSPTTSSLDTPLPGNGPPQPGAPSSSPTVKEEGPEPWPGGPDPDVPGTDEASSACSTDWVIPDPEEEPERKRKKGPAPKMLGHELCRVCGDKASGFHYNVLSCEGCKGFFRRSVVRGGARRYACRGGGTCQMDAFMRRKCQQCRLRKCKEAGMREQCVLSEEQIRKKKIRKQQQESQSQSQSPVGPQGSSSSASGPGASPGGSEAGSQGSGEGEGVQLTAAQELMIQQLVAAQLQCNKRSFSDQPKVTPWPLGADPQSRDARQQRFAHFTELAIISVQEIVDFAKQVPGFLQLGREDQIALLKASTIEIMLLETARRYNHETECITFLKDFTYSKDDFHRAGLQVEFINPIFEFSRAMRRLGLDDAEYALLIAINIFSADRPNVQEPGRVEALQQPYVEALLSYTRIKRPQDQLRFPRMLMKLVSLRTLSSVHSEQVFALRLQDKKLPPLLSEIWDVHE
Hepatocyte nuclear factor 4-alpha (Homo sapiens), sequence (P41235 whole entry, looked up, the tested form may be a part): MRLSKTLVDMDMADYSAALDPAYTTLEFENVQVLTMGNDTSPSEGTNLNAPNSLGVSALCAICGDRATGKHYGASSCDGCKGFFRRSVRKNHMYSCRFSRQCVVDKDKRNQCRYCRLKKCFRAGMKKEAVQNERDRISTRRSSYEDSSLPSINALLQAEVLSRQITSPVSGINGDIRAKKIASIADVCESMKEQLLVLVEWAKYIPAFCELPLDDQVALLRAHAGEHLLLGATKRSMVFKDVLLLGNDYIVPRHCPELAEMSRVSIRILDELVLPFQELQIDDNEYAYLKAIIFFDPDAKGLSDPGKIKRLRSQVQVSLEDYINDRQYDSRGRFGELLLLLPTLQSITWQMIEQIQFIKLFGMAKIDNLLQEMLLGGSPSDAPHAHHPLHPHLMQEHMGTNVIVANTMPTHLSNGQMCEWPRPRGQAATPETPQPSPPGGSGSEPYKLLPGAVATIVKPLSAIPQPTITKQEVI
Myc proto-oncogene protein (Homo sapiens), sequence (P01106 whole entry, looked up): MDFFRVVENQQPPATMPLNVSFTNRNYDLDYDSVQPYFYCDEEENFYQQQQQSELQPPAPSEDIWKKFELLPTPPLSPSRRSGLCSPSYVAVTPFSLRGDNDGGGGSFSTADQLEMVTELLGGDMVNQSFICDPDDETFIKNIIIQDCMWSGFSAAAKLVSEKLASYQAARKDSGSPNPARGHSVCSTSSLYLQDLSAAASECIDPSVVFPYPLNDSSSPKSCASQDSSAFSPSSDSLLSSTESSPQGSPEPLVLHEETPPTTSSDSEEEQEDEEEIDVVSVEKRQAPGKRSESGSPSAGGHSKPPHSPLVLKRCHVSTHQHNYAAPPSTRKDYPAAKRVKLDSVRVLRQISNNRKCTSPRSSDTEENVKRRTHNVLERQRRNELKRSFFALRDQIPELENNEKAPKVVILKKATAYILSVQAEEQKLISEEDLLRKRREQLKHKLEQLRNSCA
Bile acid receptor (Homo sapiens), sequence (Q96RI1 whole entry, looked up, the tested form may be a part): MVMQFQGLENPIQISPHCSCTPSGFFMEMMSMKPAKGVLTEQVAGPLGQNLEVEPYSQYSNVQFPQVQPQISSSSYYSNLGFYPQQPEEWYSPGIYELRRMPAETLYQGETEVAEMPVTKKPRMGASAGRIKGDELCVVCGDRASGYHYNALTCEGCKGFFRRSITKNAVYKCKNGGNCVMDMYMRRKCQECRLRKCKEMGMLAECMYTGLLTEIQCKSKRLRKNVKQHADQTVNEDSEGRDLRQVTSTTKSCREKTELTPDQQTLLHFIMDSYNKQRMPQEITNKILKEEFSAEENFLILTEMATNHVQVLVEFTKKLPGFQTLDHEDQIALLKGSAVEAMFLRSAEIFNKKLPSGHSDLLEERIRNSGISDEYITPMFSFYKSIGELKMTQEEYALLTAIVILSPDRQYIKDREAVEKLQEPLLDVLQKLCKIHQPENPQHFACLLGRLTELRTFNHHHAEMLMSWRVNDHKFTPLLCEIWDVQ

As for `CC(C)(C)NC(=O)[C@H]1CC[C@H]2[C@@H]3CC[C@H]4NC(=O)C=C[C@]4(C)[C@H]3CC[C@]12C`, the result in [1], in experiment [2], in [3], in experiment [4], in experiment [5] and in [6] was inactive. In addition, the molecule was classed as inactive in experiment [7], in experiment [8], in experiment [9], in experiment [10] and in experiment [12]. Further, the AC50 (usually the midpoint of the concentration-response curve, whichever way the signal moves) in [11] is 100 µM (active); in [13], 38.7 µM (active).

In the case of `CCCCCCCOC(=O)c1ccc(O)cc1`, the outcome in [1], in [2], in experiment [4], in experiment [14], in experiment [15] and in experiment [5] was inactive. For the same molecule, the result in [6], in experiment [7], in experiment [8], in experiment [9], in experiment [10] and in experiment [13] was inactive. The AC50 in [12] was 46 µM (active).

With `Cn1cccc1`, the molecule was called inactive in [16], in [3], in experiment [14], in experiment [5], in experiment [6] and in experiment [9]. The result in experiment [10], in experiment [12] and in [13] was inactive. Also, the AC50 was 26.2 µM (active) in experiment [8] and 29.5 µM (active) in experiment [11].

Regarding `N=C1C=CC(=C(c2ccc(N)cc2)c2ccc(N)cc2)C=C1`, the molecule was called inactive in [16], in experiment [15], in experiment [5], in [17], in experiment [8] and in [9]. The outcome in experiment [12] was inactive. Also, the AC50 in [14] is 129 µM (active); in [6], 24.9 µM (active); in experiment [7], 100 µM (active); in experiment [10] it was 41.1 µM (active); in experiment [11], 9.02 µM (active); in experiment [13], 33.4 µM (active).

In the case of `CC1(C)CCC[C@]2(C)[C@H]3CC(=O)O[C@]3(C)CC[C@@H]12`, the result in experiment [1], in experiment [2], in experiment [3], in experiment [4], in experiment [5] and in experiment [6] was inactive. The result in experiment [7], in experiment [8], in [9], in [10], in experiment [12] and in [13] was inactive. Also, the AC50 in [11] was 30.3 µM (active).
